Sampled rows, rich in hits. Any-hit rate of the full collection: about 2.4%.
Pol eta inh – blocks human DNA polymerase eta activity; recombinant Pol eta, fluorescent DNA replication assay; AID 588591; 1.2% of 390,000 active; Q9Y253; Potency, µM (titrated, usually from 114 µM), for inactives: at the top dose activity change, negative = inhibition, actives largely listed as inhibitors; also: % is scaled to controls: 0 for no effect and ±100 for the full control effect
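Fluorescent replication assay: 50 nM final substrate added after a 15 min room-temperature compound preincubation with 10 nM enzyme. Signal taken at 0 min and again at 10 min.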
Pol kappa inh – DNA polymerase kappa (human) inhibition; Q9UBT6; purified Pol kappa, fluorescent DNA synthesis assay, 10 min; Potency, µM (doses to about 107 µM), for inactives: top-dose activity, negative = inhibition, most hits filed as inhibitors; 0.53% of 400,000 active; also: % is scaled to controls: 0 for no effect and ±100 for the full control effect
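First, compounds were pin-transferred onto 10 nM Pol kappa. After 15 min at room temperature, substrate was added to 50 nM final. Fluorescence was then measured kinetically at 0 and 10 min.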
Pol beta inh – inhibitors of human DNA polymerase beta | Pol beta primer extension/strand displacement, fluorescence kinetic | AID 485314 | 1.3% of 340,000 active | P06746 | Potency, µM (titrated, usually from 114 µM), without a hit: top-dose activity change, negative = inhibition, usual class: inhibitors; also: % is scaled to controls: 0 for no effect and ±100 for the full control effect
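Pol beta (10 nM) and compounds were preincubated 15 min at room temperature, then 50 nM substrate (final) started primer extension/strand displacement. Reads were taken at 0 and 10 min; concentration-response data were fitted to a four-parameter Hill equation.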
FEN1 inhibitor – human FEN1 inhibition. Potency, µM (top dose mostly 114 µM), without a hit: top-dose activity change, negative = inhibition, usual class: inhibitors. P39748. Recombinant FEN1 flap cleavage, fluorescence, 15 min. 0.35% of 390,000 active. AID 588795; also: % is scaled to controls: 0 for no effect and ±100 for the full control effect; nearly all actives have a fitted effect of over 65% in size
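Enzyme 10 nM, 15 min RT preincubation with compound; start with substrate 50 nM final; reads at 0 and 15 min; qHTS titration, four-parameter Hill fit.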
Pol iota inh – inhibitors of human DNA polymerase iota; Pol iota fluorescent replication assay, 10 min; Q9UNA4; AID 588590; 1% of 390,000 active; Potency, µM (top dose mostly 115 µM), without a hit: at the highest dose activity, negative = inhibition, usual class: inhibitors
Target sequence (Q9UNA4 whole entry, looked up): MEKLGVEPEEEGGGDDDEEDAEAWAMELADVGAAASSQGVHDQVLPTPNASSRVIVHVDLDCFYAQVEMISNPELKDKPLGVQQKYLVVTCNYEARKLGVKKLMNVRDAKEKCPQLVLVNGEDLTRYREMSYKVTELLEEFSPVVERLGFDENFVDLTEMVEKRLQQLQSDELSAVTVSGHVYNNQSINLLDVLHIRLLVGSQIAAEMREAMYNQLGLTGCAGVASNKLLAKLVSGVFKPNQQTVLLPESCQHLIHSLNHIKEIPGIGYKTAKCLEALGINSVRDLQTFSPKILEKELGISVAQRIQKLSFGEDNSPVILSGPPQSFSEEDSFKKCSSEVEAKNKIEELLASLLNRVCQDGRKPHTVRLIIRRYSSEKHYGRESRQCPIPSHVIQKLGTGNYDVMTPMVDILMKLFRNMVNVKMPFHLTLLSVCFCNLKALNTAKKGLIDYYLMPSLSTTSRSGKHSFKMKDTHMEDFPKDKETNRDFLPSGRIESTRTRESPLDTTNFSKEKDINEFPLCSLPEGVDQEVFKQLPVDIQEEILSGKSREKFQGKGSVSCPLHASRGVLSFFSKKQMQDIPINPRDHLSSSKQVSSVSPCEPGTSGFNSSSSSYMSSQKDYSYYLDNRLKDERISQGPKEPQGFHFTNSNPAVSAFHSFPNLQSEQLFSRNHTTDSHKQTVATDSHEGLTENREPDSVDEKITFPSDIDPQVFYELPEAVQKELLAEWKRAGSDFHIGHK
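Fluorescent replication assay read twice, at 0 min and 10 min after adding 50 nM (final) substrate. Enzyme (10 nM) and compounds were first incubated 15 min at room temperature; enzyme-free buffer wells were negative controls.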
Tb PGK inh – inhibitors of T. brucei phosphoglycerate kinase | P07378 | PGK/GAPDH coupled, Kinase-Glo luminescence, 60 min | Potency, µM (titrated, usually from 57.5 µM), for inactives: at the highest dose activity change, negative = inhibition, most hits filed as inhibitors | 0.043% of 380,000 active; also: % is scaled to controls: 0 for no effect and ±100 for the full control effect; nearly all actives have a fitted effect of over 60% in size
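Recombinant glycosomal PGK reaction used 1,3-bisphosphoglycerate generated in-well by GAPDH (100nM final) in 100mM TEA pH 7.6, 5mM MgCl2, 0.01% Tween-20. After 60 minutes at room temperature, ATP was read by Kinase-Glo Plus luminescence end-point.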
Starred values were filed as active, the others as inactive; i = inactive; u = inconclusive; x = no result given; [ ] = another dose, or the depositor's remark. Calls follow the shape of the dose curve; as a rule, active = well fitted curve in the direction sought with a large enough effect; inconclusive = small, poorly fitted or top-dose-only effect, or another doubt; inactive = no such curve, though single readings can be large; an effect the other way counts as inactive or inconclusive. Potency is read from the fitted curve at half-maximal effect.

SMILES	Pol eta inh	Pol kappa inh	Pol beta inh	FEN1 inhibitor	Pol iota inh	Tb PGK inh
O=C(NCc1ccco1)c1nn2c(C(F)(F)F)cc(-c3cccs3)nc2c1Br	-15%	-10%	89µM*	1%	5%	-1%
O=C1C(=Cc2ccccn2)CCc2ccccc21	-3%	x	x	x	x	-11%
Cc1nnc(Sc2cc(NCCO)c([N+](=O)[O-])c3nonc23)s1	u	-21%	27%	40µM*	u	2%
[O-]c1c[n+](-c2ccc(-[n+]3cc([O-])on3)cc2)no1	45µM*	-30%	7.1µM*	-5%	u	-11%
Nc1nnc(-c2cc3c(ccc4ccccc43)oc2=O)s1	x	x	22µM*	x	x	x
Cc1c(C(=O)OCC2CCCO2)[nH]c2c1C(=O)CC(c1ccco1)C2 (configuration not stated)	3.2µM*	28µM*	10µM*	u	u	u
N=C1C(c2nc3ccccc3[nH]2)=C(O)CN1c1ccc(CC(=O)O)cc1	79µM*	-12%	-17%	-13%	u	8%
Cc1noc(C)c1CSc1nc2ccccc2nc1NS(=O)(=O)c1ccc(Cl)cc1	79µM*	-9%	3%	-8%	u	4%
CC(C)(O)c1ccc2c(c1)CCC1C(C)(C(=O)O)CCCC21C (configuration not stated)	u	-39%	40µM*	-16%	u	-5%
C=CS(=O)(=O)c1c2cc(OC)ccc2nc2ccc(OC)cc12	u	-22%	x	u	28µM*	-10%
CCOc1ccc(Cc2nnc(SCC(=O)c3ccc(OC)cc3)o2)cc1	-6%	2%	7%	-11%	-8%	14%
Nc1c(C(=O)Nc2ccccc2)nnn1Cc1ccc(F)cc1Cl	x	-3%	38%	1%	45%	x
C/C=C\C=C/C(=O)Nc1cccc(C2=NOC3(C2)C[C@@H](C(N)=O)N(C(=O)[C@H]2CCC(=O)N2)C3)c1 (some centres not stated)	2%	-20%	-1%	2%	-19%	-2%
CCN(CC)c1cc(C)c2cc(NC(=O)/C=C/c3cc(OC)c(OC)c(OC)c3)ccc2n1	-24%	-45%	2%	-13%	u	i
Cc1cc(NC(=O)COc2cccc(C)c2C)no1	-16%	5%	u	0%	12%	-7%
COc1ccccc1OCC(=O)NCc1ccco1	0%	1%	8%	-2%	-6%	-19%
CCC(=O)Nc1c(C#N)c2nc3ccccc3nc2n1-c1ccc(C)cc1	46%	-1%	x	-10%	22%	-9%
O=C(NCC(c1cccnc1)N1CCc2ccccc2C1)C(=O)Nc1cccc(Cl)c1 (configuration not stated)	-16%	-5%	0%	26%	8%	2%
Cc1ccc2cc3c(N)c(C(=O)Nc4c(C)[nH]c(=O)[nH]c4=O)sc3nc2c1	u	-28%	u	u	u	-7%
N#C/C(=C\c1ccc[nH]1)C(=O)Nc1ccccc1[N+](=O)[O-]	u	u	-5%	-15%	71µM*	-18%
Cc1cc(=O)oc2cc(OCC(=O)c3ccccc3)ccc12	-13%	-5%	32%	-2%	143%	-9%
Cc1cc(NC(=O)COc2cccc3cccnc23)no1	x	x	32µM*	x	x	x
